Hits are enriched below; roughly 3% of the tested compounds scored in any of these assays.
FBPA coupling cs = inhibits coupling enzyme system, counter-screen for aldolase hits; 0.67% of 290,000 active; activity change, negative = inhibition, % at 58.2 µM, hits read low; AID 2472; coupling enzyme system counterscreen, AmpLite Red fluorescence; in the data active = activity change below about -30%
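Activity here indicates interference with the coupling reaction, not aldolase inhibition. Compounds at 57.5 uM final met coupling enzymes for 10 min at RT; substrate and AmpLite Red detection followed, with a 525/598 nm fluorescence read after 20 min.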
Tau FP inhib = blocks human tau fibril formation measured by polarization. P10636. K18 P301L tau heparin fibrillization, Alexa594 FP, 6 h. Potency, µM (doses to about 57.7 µM), hits mostly inhibitors. 0.39% of 280,000 active. AID 1468; note: nearly all actives have a fitted effect of over 55% in size
Target sequence (P10636 561-689 P618L limits assumed): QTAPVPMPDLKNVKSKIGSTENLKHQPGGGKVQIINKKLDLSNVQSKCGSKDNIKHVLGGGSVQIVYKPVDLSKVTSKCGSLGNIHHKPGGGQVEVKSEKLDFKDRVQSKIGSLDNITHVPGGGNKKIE
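Quantitative HTS format: compounds meet 15 uM recombinant K18 P301L tau and Alexa 594-tau tracer in 100 mM sodium acetate pH 7; 20 uM heparin triggers fibrillization at 37 C over 6 hr; FP gives the signal.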
KDM4E inh = inhibitors of human JMJD2E histone demethylase. B2RXH2. JMJD2E catalytic domain, FDH-coupled NADH fluorescence (FDH is formaldehyde dehydrogenase). Potency, µM (highest dose often 57.1 µM), usual class: inhibitors. 1.6% of 230,000 active. AID 2147; active = well fitted inhibition curve with a large enough effect, not every such curve was filed as active; inconclusive = small, poorly fitted or top-dose-only effect, or another doubt; inactive = no such curve, though single readings can be large or run the other way; note: nearly all actives have a fitted effect of over 50% in size
Target sequence (B2RXH2 1-337 limits assumed): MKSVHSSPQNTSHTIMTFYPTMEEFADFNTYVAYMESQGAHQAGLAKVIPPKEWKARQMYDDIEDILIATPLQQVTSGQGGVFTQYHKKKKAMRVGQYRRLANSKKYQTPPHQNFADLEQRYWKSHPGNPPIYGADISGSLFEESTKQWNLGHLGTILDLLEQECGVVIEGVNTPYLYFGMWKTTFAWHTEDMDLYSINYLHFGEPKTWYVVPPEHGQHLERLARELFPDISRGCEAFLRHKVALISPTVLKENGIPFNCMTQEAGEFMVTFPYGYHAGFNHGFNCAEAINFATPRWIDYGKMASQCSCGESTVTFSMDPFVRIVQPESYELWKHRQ
Tau fluor counter = counter-screen for tau fibril formation inhibitors. tau K18 P301L Alexa594 fluorescence, heparin fibrillization. Potency, µM (series often up to 57.7 µM). 0.93% of 280,000 active. AID 1463; note: nearly all actives have a fitted effect of over 55% in size
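Human tau K18 P301L (15 uM unlabeled, 0.24 uM Alexa 594-labeled) in 100 mM sodium acetate pH 7 with 20 uM heparin, 6 hr at 37 C. ThT 30 uM added, 1 hr ambient; Alexa 594 FP and total fluorescence read at 555/632 nm.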
Tau ThT inhib = tau fibrillization inhibition (ThT binding) | P10636 | recombinant tau K18 P301L, heparin-induced fibrillization, ThT fluorescence | Potency, µM (titrated, usually from 57.4 µM), actives largely listed as inhibitors | 2.1% of 270,000 active; note: nearly all actives have a fitted effect of over 55% in size
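ThT emission at 510 nm, taken 1 hr after adding 30 uM dye, quantifies aggregates formed when 20 uM heparin acts on human tau K18 P301L for 6 hr at 37 C.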
Of the large screens only hits and unclear results are named; the others gave an inactive call; [ ] = remark or other dose. Unless noted, calls come from the whole dose curve; as a rule, active = well fitted curve in the direction sought with a large enough effect; inconclusive = small, poorly fitted or top-dose-only effect, or another doubt; inactive = no such curve, though single readings can be large; an effect the other way counts as inactive or inconclusive.

Cn1ccc2c(OCC(=O)Nc3cc(C(F)(F)F)ccc3Cl)cccc2c1=O	none (no result: FBPA coupling cs, KDM4E inh)
Cc1nc(NC(=O)c2ccccc2)sc1-c1csc(Nc2ccc(Cl)cc2)n1	Tau fluor counter 8.9µM[quencher], Tau ThT inhib 5µM
CCc1cccc(-n2nnc(-c3nsc(NC(=O)c4cccs4)n3)c2C)c1	Tau ThT inhib inconclusive (no result: FBPA coupling cs, KDM4E inh)
O=C(N/N=C/c1ccc(-c2ccccc2[N+](=O)[O-])o1)c1cncc(Br)c1	Tau FP inhib inconclusive, Tau fluor counter inconclusive, Tau ThT inhib 7.94µM
C[C@@H](C(=O)Nc1ccc2ccccc2c1)[C@@H]1C[C@@]1(C)[C@@H](NS(=O)(=O)c1ccc2ccccc2c1)c1ccccc1	Tau FP inhib inconclusive, KDM4E inh 14.1µM
O=C(CSc1nc2c(cnn2-c2ccc(F)cc2)c(=O)[nH]1)N1N=C(c2cccs2)CC1c1ccc(F)cc1 (configuration not stated)	KDM4E inh 5µM, Tau ThT inhib inconclusive
CCn1c(SCc2ccc(F)cc2Cl)nnc1-c1nonc1NC(C)=O	none (no result: FBPA coupling cs, KDM4E inh)
O=C(O)c1ccc(N2C(=O)c3cccc4c(C(=O)O)ccc(c34)C2=O)cc1	KDM4E inh 28µM
CC(=O)Nc1ccc(Br)c2ccccc12	none
O=C(CCC(=O)Nc1ccc(F)cc1)N/N=C/c1ccc(O)cc1O	KDM4E inh 25µM, Tau ThT inhib inconclusive
COc1ccc(-c2noc(CN(C)CCC3CCCCO3)n2)cc1 (configuration not stated)	none
O=c1nc2c(O)cccn2c2c1c(=O)[nH]c1ccccc12	Tau FP inhib inconclusive, KDM4E inh 11.2µM, Tau ThT inhib inconclusive
CCOC(=O)CSc1nc(N)c(C(=O)Nc2ccc(N(C)C)cc2)s1	Tau fluor counter inconclusive, Tau ThT inhib 16µM
COc1ccc(N2CC(NC(=O)C(c3ccccc3)c3ccccc3)CC2=O)cc1OC (configuration not stated)	none (no result: FBPA coupling cs, KDM4E inh)
O=C(N/N=C/c1c[nH]c2ccccc12)C1CC1c1ccccc1 (configuration not stated)	Tau fluor counter 14µM[quencher], Tau ThT inhib inconclusive
CC(=O)c1cccc(NC(=O)C(OC(=O)c2ccccc2NS(=O)(=O)c2cccs2)c2ccccc2)c1 (configuration not stated)	Tau FP inhib 17.8µM, KDM4E inh inconclusive, Tau fluor counter inconclusive
C/C(CC1CC(COCC(C)C)OC1=O)=N\Nc1nc(-c2ccccc2)cs1 (configuration not stated)	Tau fluor counter inconclusive, Tau ThT inhib 18µM
Cc1cccc(N(C)S(=O)(=O)c2nnc(NC(=O)C3CCCCC3)s2)c1	none (no result: FBPA coupling cs, KDM4E inh)
Cc1ccnc(NC(c2ccccc2F)c2ccc3cccnc3c2O)c1 (configuration not stated)	Tau ThT inhib inconclusive (no result: FBPA coupling cs, KDM4E inh)
CC(C)C(C)(C#N)NC(=O)CSc1nc2scc(-c3ccco3)c2c(=O)n1-c1ccccc1 (configuration not stated)	Tau FP inhib 7.94µM, KDM4E inh inconclusive, Tau ThT inhib 10µM
COc1ccc(Nc2ccc3cc(S(=O)(=O)N4CCCC4)ccc3n2)cc1OC	Tau fluor counter 11µM[quencher], Tau ThT inhib inconclusive (no result: FBPA coupling cs, KDM4E inh)
CC1=Nc2ccccc2/C1=C/c1sc(=O)n(CC(=O)N2CCCC2)c1O	Tau fluor counter inconclusive
CCCCC/C=C\C\C=C/C=C/C=C/[C@@H](SCC(NC(=O)CCC(N)C(=O)O)C(=O)NCC(=O)O)[C@@H](O)CCCC(=O)O (some centres not stated)	none
COc1ccc(/C=N/NC(=O)CSc2ccccc2)cc1OC	none
N#CC1=C(N)N=C(SCc2cccc3ccccc23)C(C(N)=O)C12CCCCC2 (configuration not stated)	Tau fluor counter inconclusive, Tau ThT inhib 20µM
CCNc1ncc2nc(-c3ccc(OC)cc3)c(=O)n(CCOC)c2n1	none (no result: Tau FP inhib, KDM4E inh, Tau fluor counter, Tau ThT inhib)
Cc1ccc(C(=O)N/N=C(/CC(=O)c2cccs2)C(F)(F)F)cc1	Tau ThT inhib inconclusive
CCN1C(=O)CS/C1=N\S(=O)(=O)c1ccc(Cl)cc1	none
CC1C(=O)N2CCCc3cc(S(=O)(=O)Nc4ccc(Br)cc4F)cc1c32 (configuration not stated)	none (no result: FBPA coupling cs, KDM4E inh)
CCn1cc(/C=C/C(=O)Nc2ccn(Cc3c(F)c(F)cc(F)c3F)n2)cn1	Tau FP inhib inconclusive, Tau ThT inhib 22µM
CC(C)CS(=O)(=O)c1oc(-c2ccc(F)cc2)nc1S(=O)(=O)c1ccccc1	Tau FP inhib inconclusive, Tau ThT inhib inconclusive (no result: FBPA coupling cs, KDM4E inh)
CCOC(=O)c1cc(C)[nH]c(=S)c1C#N	KDM4E inh 18µM, Tau ThT inhib inconclusive
c1ccc(COC[C@@H]2CO2)cc1	none (no result: Tau FP inhib, KDM4E inh, Tau fluor counter, Tau ThT inhib)
CC1(C)CC(=O)C2=C(C1)NC1=C(C(=O)c3ccccc31)C2c1cc([N+](=O)[O-])ccc1O (configuration not stated)	Tau fluor counter 16µM[quencher], Tau ThT inhib 14µM
Cc1ccc(C(=O)ONc2ccc(N=NC(=O)c3ccccc3O)cc2)cc1	KDM4E inh inconclusive, Tau fluor counter inconclusive, Tau ThT inhib 2.24µM
NC(=O)c1cc(-c2ccccc2)sc1NC(=O)Cc1ccc(S(=O)(=O)N2CCOCC2)s1	KDM4E inh inconclusive, Tau fluor counter inconclusive, Tau ThT inhib inconclusive
CCc1ccc(NC(=O)C(C)OC(=O)c2cccc(S(=O)(=O)N3CCc4ccccc4C3)c2)cc1 (configuration not stated)	FBPA coupling cs -44.7
CC1(C)CC(=O)C2=C(C1)N(c1cccc(O)c1)C1=C(C2)C(=O)CC(C)(C)C1	FBPA coupling cs -36, Tau FP inhib inconclusive, KDM4E inh inconclusive, Tau ThT inhib inconclusive
Nc1ccc(OC(=O)Nc2ccc(O)cc2)cc1	Tau FP inhib inconclusive, KDM4E inh 18µM, Tau fluor counter inconclusive (no result: Tau ThT inhib)
Cc1[nH]c2ccccc2c1SCc1ccccc1	Tau fluor counter 18µM[quencher], Tau ThT inhib inconclusive
COC1=C(Nc2ccc(O)cc2)C(=O)c2ccccc2C1=O	FBPA coupling cs -33, Tau FP inhib inconclusive, KDM4E inh 10µM, Tau fluor counter inconclusive, Tau ThT inhib 13µM
Cc1ccc(NC(=O)CN2C(=O)CCc3cc(S(=O)(=O)N4CCCCC4)ccc32)cc1N(C)C	none (no result: FBPA coupling cs, KDM4E inh)
CC1CCCN(c2ccc(C(=O)NCc3ccc4c(c3)OCO4)cc2[N+](=O)[O-])C1 (configuration not stated)	Tau fluor counter inconclusive, Tau ThT inhib inconclusive
CCOC(=O)c1cnc2ccc(OCC)cc2c1NCc1cccnc1	KDM4E inh inconclusive, Tau ThT inhib inconclusive
OCCCCCNc1ncnc2ccccc12	Tau FP inhib inconclusive, KDM4E inh inconclusive
CCOC(=O)c1ccc(NC(=O)CCc2c(C)nc3c(c(C)nn3-c3ccccc3)c2C)cc1	Tau FP inhib inconclusive, Tau fluor counter inconclusive (no result: FBPA coupling cs, KDM4E inh)

Assay outcomes as filed in PubChem.
